Assay results as given in PubChem BioAssay (Tox21).
Inconclusive results are not listed. The source made the active and inactive calls. Unless noted, calls come from the whole dose curve; as a rule, active = well fitted curve in the direction sought with a large enough effect in the repeat runs; inconclusive = weak or mixed curves; inactive = no such curve, though single readings can be large; an effect the other way counts as inactive or inconclusive.

Experiments:
[1] = qHTS assay to identify small molecule antagonists of the estrogen receptor alpha (ER-alpha) signaling pathway using the BG1 cell line in the presence of 0.1 nM 17-beta-estradiol - cell viability counter screen (AID 1259241); note: nearly all actives have a fitted effect of over 40% in size; note: potency is the fitted concentration of half-maximal effect
Method in brief: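 VM7Luc4E2 cells (endogenous ER-alpha, 4×ERE-luciferase), hormone-starved 5 days in charcoal-stripped FBS, were treated with compounds plus 0.1 nM 17beta-estradiol for 22 hr at 37C; viability read in same wells as CellTiter-Fluor live-cell protease fluorescence.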

[2] = qHTS assay to identify small molecule antagonists of the androgen receptor (AR) signaling pathway using the MDA cell line in the presence of 0.5 nM R1881 - cell viability counter screen (AID 1259242); note: nearly all actives have a fitted effect of over 45% in size; note: potency is the fitted concentration of half-maximal effect
Method in brief: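 Fluorescence from CellTiter-Fluor, which reports protease activity of live cells, was read 30 min after reagent addition to MDA-kb2 cells that had been incubated 16 hr with compound and 0.5 nM R1881.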

[3] = biological target: Estrogen receptor (Homo sapiens) (UniProt P03372); assay: qHTS assay to identify small molecule antagonists of the estrogen receptor alpha (ER-alpha) signaling pathway using the BG1 cell line in the presence of 0.1 nM 17-beta-estradiol (AID 1259244); note: nearly all actives have a fitted effect of over 50% in size; note: potency is the fitted concentration of half-maximal effect
Chain of Estrogen receptor (Homo sapiens) (P03372 whole entry, looked up): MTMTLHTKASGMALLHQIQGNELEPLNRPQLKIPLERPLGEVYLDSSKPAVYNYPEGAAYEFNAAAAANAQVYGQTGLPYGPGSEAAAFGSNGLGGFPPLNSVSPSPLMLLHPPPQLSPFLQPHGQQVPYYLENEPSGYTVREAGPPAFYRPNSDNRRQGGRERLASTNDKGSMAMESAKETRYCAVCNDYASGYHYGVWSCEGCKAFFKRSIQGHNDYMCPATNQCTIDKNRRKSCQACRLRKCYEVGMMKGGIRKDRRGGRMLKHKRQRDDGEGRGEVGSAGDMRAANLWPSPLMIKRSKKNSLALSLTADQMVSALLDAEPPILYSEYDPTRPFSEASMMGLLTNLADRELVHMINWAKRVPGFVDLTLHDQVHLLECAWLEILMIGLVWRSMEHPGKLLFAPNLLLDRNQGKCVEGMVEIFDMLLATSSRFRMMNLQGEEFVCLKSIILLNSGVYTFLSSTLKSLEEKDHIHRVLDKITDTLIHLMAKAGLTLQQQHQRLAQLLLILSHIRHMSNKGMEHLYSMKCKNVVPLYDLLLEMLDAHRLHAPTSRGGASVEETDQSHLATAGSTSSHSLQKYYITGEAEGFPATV
Method in brief: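 Quantitative high-throughput screen in VM7Luc4E2 cells: compound plus 0.1 nM E2 (final), 22 h, 37C, 5% CO2; ONE-Glo added, 30 min room temperature, luminescence measured.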

[4] = qHTS assay to identify small molecule HDAC inhibitors (AID 1259364); note: nearly all actives have a fitted effect of over 45% in size; note: potency is the fitted concentration of half-maximal effect; for activity change, negative = inhibition: top concentration of the series differs between compounds
Method in brief: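 Endogenous HDAC class I/II activity was measured in wild-type HCT-116 cells by HDAC-Glo luminescence after 2 h compound treatment.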

[5] = qHTS assay to identify small molecule antagonists of the sonic hedgehog signaling (Shh) pathway - cell viability counter screen (AID 1259367); note: nearly all actives have a fitted effect of over 55% in size; note: potency is the fitted concentration of half-maximal effect
Method in brief: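 Cells: 3T3 Gli1-Luc, 2,000/well, 4 hr pre-incubation. Compounds in DMSO, then conditioned medium. Incubation 24 hr, 37C, 5% CO2. CellTiter-Fluor at 23 hr, 1 hr, fluorescence.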

[6] = qHTS assay to identify small molecule agonists of the sonic hedgehog signaling (Shh) pathway (AID 1259368; calls by dose curve; note: series mostly up to about 92 µM; nearly all actives have a fitted effect of over 15% in size)
Method in brief: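 Luminescent signal was taken as a measure of Gli1-controlled luciferase expression in stably transfected NIH/3T3-derived cells that had been treated for 24 hr with compounds delivered in DMSO.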

[7] = qHTS assay to identify small molecule antagonists of the sonic hedgehog signaling (Shh) pathway (AID 1259369; calls by dose curve; note: nearly all actives have a fitted effect of over 45% in size; note: potency is the fitted concentration of half-maximal effect)
Method in brief: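 Screening used 3T3Gli1-Luc cells at 2,000 per well, compounds delivered in DMSO, and conditioned medium as agonist stimulus; plates incubated 24hr at 37 C and 5% CO2 before a 30min luciferase step.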

[8] = biological target: Estrogen receptor beta (Homo sapiens) (UniProt Q92731); assay: qHTS assay to identify small molecule agonists of the estrogen receptor beta (ER-beta) signaling pathway (AID 1259377; active = well fitted activation curve with a large enough effect in the signal ratio in the repeat runs, not every such curve was filed as active; the % refers to the signal ratio)
Chain of Estrogen receptor beta (Homo sapiens) (Q92731 whole entry, looked up): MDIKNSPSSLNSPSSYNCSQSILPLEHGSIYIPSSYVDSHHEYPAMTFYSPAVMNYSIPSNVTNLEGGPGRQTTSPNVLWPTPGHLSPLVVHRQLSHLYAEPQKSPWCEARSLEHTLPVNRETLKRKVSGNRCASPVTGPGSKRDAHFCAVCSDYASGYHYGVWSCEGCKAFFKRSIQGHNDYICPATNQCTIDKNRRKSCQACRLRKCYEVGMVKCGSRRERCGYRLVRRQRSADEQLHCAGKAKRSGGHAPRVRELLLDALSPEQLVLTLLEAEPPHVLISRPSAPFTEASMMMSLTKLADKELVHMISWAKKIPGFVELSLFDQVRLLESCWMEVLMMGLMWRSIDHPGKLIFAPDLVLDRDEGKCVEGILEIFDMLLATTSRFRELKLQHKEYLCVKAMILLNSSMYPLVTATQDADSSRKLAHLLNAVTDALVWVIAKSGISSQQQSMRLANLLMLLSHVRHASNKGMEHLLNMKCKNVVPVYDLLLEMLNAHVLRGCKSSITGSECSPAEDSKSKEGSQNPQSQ
Method in brief: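 ER-beta-UAS-bla HEK293T (GripTite) cells carrying a UAS-driven beta-lactamase reporter, in medium with 2% charcoal-stripped FBS, were exposed to compounds for 16 hr at 37C; LiveBLAzer B/G FRET substrate was then added and fluorescence read after 2 hours at room temperature.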

[9] = biological target: Estrogen receptor beta (Homo sapiens) (UniProt Q92731); assay: qHTS assay to identify small molecule antagonists of the estrogen receptor beta (ER-beta) signaling pathway (AID 1259378; active = well fitted inhibition curve with a large enough effect in the signal ratio in the repeat runs, not every such curve was filed as active; the % refers to the signal ratio)
Method in brief: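 Antagonist mode: compounds added to beta-lactamase reporter HEK293T ER-beta-UAS cells stimulated with E2 (1nM final), 16 hr at 37C. LiveBLAzer B/G FRET substrate, 2 hours room temperature, fluorescence read-out.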

[10] = qHTS assay to identify small molecule agonists of the androgen receptor (AR) signaling pathway in the presence of an antagonist - cell viability counter screen (AID 1259379); note: nearly all actives have a fitted effect of over 25% in size; note: potency is the fitted concentration of half-maximal effect;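 for activity change, negative = cytotoxicity: MDA-kb2 human breast cancer cells carrying an MMTV luciferase reporter; series mostly up to about 92 µM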
Method in brief: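 In MDA-kb2 cells (human breast carcinoma, MMTV-luciferase), compounds at 15 concentrations plus 3.0uM nilutamide; 16 hr, 37C, 0% CO2; CellTiter-Fluor fluorescence read for viability.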

[11] = biological target: Estrogen receptor (Homo sapiens) (UniProt P03372); assay: qHTS assay to identify small molecule agonists of the estrogen receptor alpha (ER-alpha) signaling pathway in the presence of an antagonist (AID 1259383; calls by dose curve; note: top concentration of the series differs between compounds; nearly all actives have a fitted effect of over 15% in size)
Method in brief: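 In VM7Luc4E2 cells, 4,000 per well, compounds at 15 concentrations were co-incubated 22hr at 37C with 10.0nM final ICI-182,780. Luminescence from the stably transfected 4×ERE-luciferase reporter was recorded 30min after ONE-Glo addition.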

[12] = qHTS assay to identify small molecule agonists of the sonic hedgehog signaling (Shh) pathway - cell viability counter screen (AID 1259366); note: nearly all actives have a fitted effect of over 50% in size
Method in brief: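 NIH/3T3-derived 3T3 Gli1-Luc cells (stable Gli1-responsive firefly luciferase reporter) were seeded, rested 4 hr at 37 C/5% CO2, then exposed to compounds in DMSO for 24 hr; viability was read by CellTiter-Fluor fluorescence in the same wells.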

[13] = qHTS assay to identify small molecule agonists of the estrogen receptor beta (ER-beta) signaling pathway - cell viability counter screen (AID 1259380); note: nearly all actives have a fitted effect of over 30% in size
Method in brief: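 Viability of ER-beta-UAS-bla HEK293T cells was determined by CellTiter-Glo luminescence following 16 hr treatment with test compounds at 37C.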

[14] = qHTS assay to identify small molecule antagonists of the estrogen receptor beta (ER-beta) signaling pathway - cell viability counter screen (AID 1259382); note: series mostly up to about 92 µM; nearly all actives have a fitted effect of over 55% in size
Method in brief: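 Tox21 10K library tested in qHTS format on ER-beta-bla HEK293T cells stimulated with 1nM E2; 16 hr treatment at 37C. Same-well CellTiter-Glo luminescence served as the cell viability measure.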

[15] = qHTS assay to identify small molecule agonists or antagonists of the thyroid stimulating hormone receptor (TSHR) signaling pathway - wild type cell line counter screen (AID 1259384; calls by dose curve)
Method in brief: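 Counter screen in untransfected Hek293: compounds (15-point titration, triplicate) plus phosphodiesterase inhibitor Ro20-1724 added after 18 h plating; 30 min RT. Intracellular cAMP via competitive d2/cryptate immunoassay, 1 h incubation.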

[16] = biological target: Thyrotropin receptor (Homo sapiens) (UniProt P16473); assay: qHTS assay to identify small molecule antagonists of the thyroid stimulating hormone receptor (TSHR) signaling pathway (AID 1259385; calls by dose curve; note: nearly all actives have a fitted effect of over 20% in size)
Chain of Thyrotropin receptor (Homo sapiens) (P16473 whole entry, looked up): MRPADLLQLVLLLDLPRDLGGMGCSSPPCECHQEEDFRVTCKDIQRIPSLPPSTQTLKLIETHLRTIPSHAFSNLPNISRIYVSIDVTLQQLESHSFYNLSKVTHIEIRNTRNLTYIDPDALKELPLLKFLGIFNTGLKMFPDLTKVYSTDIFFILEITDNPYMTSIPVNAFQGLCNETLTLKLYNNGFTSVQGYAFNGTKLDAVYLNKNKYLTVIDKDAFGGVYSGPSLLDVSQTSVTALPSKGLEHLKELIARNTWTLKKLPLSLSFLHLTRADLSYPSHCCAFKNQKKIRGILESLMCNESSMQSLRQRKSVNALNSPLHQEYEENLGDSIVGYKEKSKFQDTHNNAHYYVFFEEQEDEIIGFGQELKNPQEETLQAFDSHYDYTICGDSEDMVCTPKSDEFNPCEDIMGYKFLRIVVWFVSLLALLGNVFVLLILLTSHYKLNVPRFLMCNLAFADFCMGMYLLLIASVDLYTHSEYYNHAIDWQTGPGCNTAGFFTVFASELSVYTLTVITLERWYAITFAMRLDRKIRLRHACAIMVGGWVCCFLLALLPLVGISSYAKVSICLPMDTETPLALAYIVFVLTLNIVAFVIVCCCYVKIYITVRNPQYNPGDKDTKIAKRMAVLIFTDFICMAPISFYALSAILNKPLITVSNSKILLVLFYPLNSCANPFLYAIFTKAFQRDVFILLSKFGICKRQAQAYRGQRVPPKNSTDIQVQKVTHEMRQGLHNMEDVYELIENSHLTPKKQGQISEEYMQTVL
Method in brief: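 Antagonist mode: compound-treated TSHR-expressing HEK293 cells were stimulated with 1.5 ng/mL TSH (final) in presence of Ro20-1724 for 30 min at RT. HTRF cAMP detection after 1 h; each compound tested at 15 concentrations, triplicate.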

[17] = qHTS assay to identify small molecule HDAC inhibitors - cell viability counter screen (AID 1259365); note: series mostly up to about 92 µM; nearly all actives have a fitted effect of over 50% in size
Method in brief: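 Wild-type HCT-116 cells were seeded at 1,500 per well, incubated overnight at 37 C, then exposed to compounds in DMSO for 2hr. Viability was read by CellTiter-Glo luminescence after 30min at room temperature.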

[18] = qHTS assay to identify small molecule phospholipidosis (PLD) inducers (AID 1259344; active = well fitted curve in the direction sought with a large enough effect; an effect the other way counts as inactive or inconclusive)
Method in brief: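 Phospholipidosis is scored by imaging LipidTOX-stained pits in HepG2 cells exposed to compound for 24 h at 37 C; pit counts and integrated intensities per well and per cell serve as outputs.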
% is set by controls: 0 for no effect and ±100 for the full control effect.

CCN(Cc1cccc(S(=O)(=O)O)c1)c1ccc(C(=C2C=CC(=[N+](CC)Cc3cccc(S(=O)(=O)O)c3)C=C2)c2ccc(O)cc2S(=O)(=O)[O-])cc1
inactive: Potency [6] | Potency [8] | Potency [9] | Potency [11]
active: Potency [1] 16.6 µM | Potency [2] 18.6 µM | Potency [3] 16.6 µM | Potency [4] 3.71 µM | Potency [5] 16.6 µM | Potency [7] 4.67 µM | Potency [10] 16.6 µM

CC(C)c1ccc(C(=O)N=C(N)N)cc1S(C)(=O)=O
inactive: Potency [1] | Potency [2] | Potency [3] | Potency [4] | Potency [12] | Potency [5] | Potency [6] | Potency [7] | Potency [8] | Potency [10] | Potency [13] | Potency [14] | Potency [11] | Potency [15]

CC[C@H]1OC(=O)[C@H](C)[C@@H](O[C@H]2C[C@@](C)(OC)[C@@H](O)[C@H](C)O2)[C@H](C)[C@@H](O[C@@H]2O[C@H](C)C[C@H](N(C)C)[C@H]2O)[C@](C)(O)C[C@@H](C)CN(C)[C@H](C)[C@@H](O)[C@]1(C)O
inactive: Potency [1] | Potency [2] | Potency [3] | Potency [4] | Potency [5] | Potency [6] | Potency [8] | Potency [9] | Potency [10] | Potency [13] | Potency [14] | Potency [11] | Potency [15]

O=C(O)CCS
inactive: Potency [1] | Potency [2] | Potency [3] | Potency [4] | Potency [5] | Potency [6] | Potency [7] | Potency [10] | Potency [13] | Potency [14] | Potency [11] | Potency [15] | Potency [16]

CCCOC(=O)c1c(Cl)c(Cl)c(Cl)c(Cl)c1C(=O)OCCC
inactive: Potency [1] | Potency [2] | Potency [4] | Potency [17] | Potency [12] | Potency [5] | Potency [6] | Potency [7] | Potency [8] | Potency [9] | Potency [10] | Potency [14]

O=C(O)CN1C(=O)c2cccc3cccc(c23)C1=O
inactive: Potency [1] | Potency [2] | Potency [18] | Potency [4] | Potency [17] | Potency [12] | Potency [5] | Potency [6] | Potency [7] | Potency [13] | Potency [14] | Potency [15] | Potency [16]

CCCCCCCCCCCCCOC(=O)CCSCCC(=O)OCCCCCCCCCCCCC
inactive: activity change, negative = cytotoxicity [1] 6.24% [at 19 µM] | viability change, negative = cytotoxic [2] 3.47% [at 19 µM] | activity change, negative = inhibition [4] 3.35% [at 19 µM] | activity change, negative = cytotoxicity [17] 6.04% [at 19 µM] | viability change, negative = cytotoxic [12] 2.43% [at 19 µM] | viability change, negative = cytotoxic [5] -3.37% [at 19 µM] | activity change [6] -0.0494% [at 18.9 µM, stronger effect = higher value] | activity change, negative = inhibition [7] 8.97% [at 19 µM] | activation [8] -0.464% [at 19 µM] | activity, negative = inhibition [9] -0.0397% [at 19 µM] | activity change, negative = cytotoxicity [10] -0.499% [at 19 µM] | activity change, negative = cytotoxicity [13] 4.18% [at 19 µM] | activity change, negative = cytotoxicity [14] 3.4% [at 19 µM] | cAMP activity change [15] -3.33% [at 18.9 µM, stronger effect = higher value]

CC1=CC[C@@]23C[C@@H]1C(C)(C)[C@@H]2CC[C@H]3C
inactive: Potency [1] | Potency [2] | Potency [4] | Potency [17] | Potency [12] | Potency [5] | Potency [6] | Potency [7] | Potency [8] | Potency [9] | Potency [10] | Potency [13] | Potency [14] | Potency [15] | Potency [16]

Cc1cc(CCC(=O)OCCOCCOCCOC(=O)CCc2cc(C)c(O)c(C(C)(C)C)c2)cc(C(C)(C)C)c1O
inactive: Potency [1] | Potency [2] | Potency [4] | Potency [17] | Potency [12] | Potency [5] | Potency [6] | Potency [7] | Potency [8] | Potency [9] | Potency [13] | Potency [14] | Potency [15] | Potency [16]

CCN(CC)C(=O)N1CCN(C)CC1
inactive: Potency [1] | Potency [2] | Potency [18] | Potency [4] | Potency [17] | Potency [12] | Potency [5] | Potency [6] | Potency [7] | Potency [8] | Potency [9] | Potency [10] | Potency [13] | Potency [14] | Potency [15] | Potency [16]

O=C(O)CCC(=O)OC[C@@H](NC(=O)C(Cl)Cl)[C@H](O)c1ccc([N+](=O)[O-])cc1
inactive: Potency [1] | Potency [2] | Potency [18] | Potency [4] | Potency [17] | Potency [5] | Potency [6] | Potency [7] | Potency [9] | Potency [10] | Potency [13] | Potency [14]

CCCCCCCC/C=C/C(=O)O
inactive: Potency [1] | Potency [2] | Potency [4] | Potency [17] | Potency [12] | Potency [5] | Potency [6] | Potency [7] | Potency [8] | Potency [15]

CC(=O)OCC(=O)[C@@]1(OC(C)=O)[C@@H](C)C[C@H]2[C@@H]3C[C@H](F)C4=CC(=O)C=C[C@]4(C)[C@@]3(F)[C@@H](O)C[C@@]21C
inactive: Potency [1] | Potency [2] | Potency [18] | Potency [4] | Potency [12] | Potency [5] | Potency [6] | Potency [8] | Potency [9] | Potency [10] | Potency [14] | Potency [15]

COc1ccc(-n2nc(C(F)F)cc2-c2ccc(S(C)=O)cc2)cc1 (stereo unspecified)
inactive: Potency [1] | Potency [2] | Potency [3] | Potency [4] | Potency [12] | Potency [5] | Potency [6] | Potency [10] | Potency [13] | Potency [14] | Potency [11] | Potency [15] | Potency [16]
active: Potency [7] 1.09 µM

CC[C@@H](CO)NCCN[C@@H](CC)CO
inactive: Potency [1] | Potency [2] | Potency [18] | Potency [4] | Potency [17] | Potency [12] | Potency [5] | Potency [6] | Potency [7] | Potency [8] | Potency [9] | Potency [10] | Potency [13] | Potency [14] | Potency [15]

SCCc1cnccn1
inactive: Potency [1] | Potency [2] | Potency [3] | Potency [12] | Potency [5] | Potency [6] | Potency [7] | Potency [8] | Potency [9] | Potency [14] | Potency [11] | Potency [15] | Potency [16]
